Test results taken from the supplement of paper PMC12669032.
Where “and” joins values, the source holds several entries; their conditions need not be identical. Equal values may be shown once. Values without a mark were called inactive.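 How the source made its calls: active = AUC reduced over 20% with Padj below 0.05 in at least 2 of 3 replicates; inactive = otherwise.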

test system: Escherichia coli IAI1; experiment: growth AUC relative to DMSO control (median of replicates) (fraction); higher = more growth (less inhibition), active = hit call of the paper; conditions: 20 µM; 24 h
In short: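 Hourly OD600 readings over 24 h tracked anaerobic gut bacterial monocultures grown at 37 °C in mGAM from OD600 0.05 with 20 µM compound (1% DMSO). After the minimum OD was set to 0, area under the growth curve was normalised to the plate median of solvent-only wells, or to row and column medians on the industrial chemical plate. Values are medians of three biological replicates grown on separate days.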

Row | Structure (SMILES) | growth AUC
1 | Cc1cccc(C)c1N | 0.985
2 | C=CCOC(=O)C(C)(C)OC(=O)c1cc(-n2c(=O)cc(C(F)(F)F)n(C)c2=O)ccc1Cl | 1.02
3 | CCOP(=O)(NC(C)C)Oc1ccc(S(C)(=O)=O)c(C)c1 (centres undefined) | 1.02
4 | Cc1cc(OC(=O)N(C)C)nn1C(=O)N(C)C | 0.971
5 | CCCCCCCCSC(=O)Oc1cc(Cl)nnc1-c1ccccc1 | 0.972
6 | CC1(C(=O)Nc2ccc(O)c(Cl)c2Cl)CCCCC1 | 0.991
7 | CC(Oc1ccc(Oc2ccc(Cl)cc2Cl)cc1)C(=O)O (racemic) | 1.02
8 | C[Si](Cn1cncn1)(c1ccc(F)cc1)c1ccc(F)cc1 | 0.946
9 | CN(C)C1CSSSC1.O=C(O)C(=O)O | 1.02
10 | COP(=S)(OC)SCn1nnc2ccccc2c1=O | 0.968
11 | CCSC(=O)N1CCCCCC1 | 0.993
12 | O=C(O)c1c(Cl)ccc2cc(Cl)cnc12 | 0.969
13 | CCCSP(=S)(OCC)Oc1ccc(SC)cc1 (centres undefined) | 0.959
14 | Cc1cc(C(F)(C(F)(F)F)C(F)(F)F)ccc1NC(=O)c1cccc(I)c1C(=O)NC(C)(C)CS(C)(=O)=O | 1.14
15 | Cc1cc(Cl)ccc1O | 1.02
16 | COc1cc(OC)nc(NC(=O)NS(=O)(=O)c2ncccc2C(=O)N(C)C)n1 | 0.972
17 | Cc1cccc2sc3nncn3c12 | 0.977
18 | CCC(C)c1cc([N+](=O)[O-])cc([N+](=O)[O-])c1O (centres undefined) | 0.924
19 | CCOP(=S)(OCC)SCSC(C)(C)C | 1.01
20 | CCNc1nc(Cl)nc(NC(C)(C)C#N)n1 | 0.988

Row | Structure (SMILES) | growth AUC
21 | Cc1ccccc1C(=O)Nc1cccc(OC(C)C)c1 | 1
22 | N#CN=C1SCCN1Cc1ccc(Cl)nc1 | 0.996
23 | COP(=O)(OC)Oc1ccc(S(C)=O)c(C)c1 (centres undefined) | 0.987
24 | COCC(=O)N(c1c(C)cccc1C)[C@H](C)C(=O)OC | 1.05
25 | CC(=NC#N)N(C)Cc1ccc(Cl)nc1 | 0.982 and 1.08
26 | CC1(C)C(C(=O)OC(C#N)c2cccc(Oc3ccccc3)c2)C1(C)C (centres undefined) | 0.988
27 | CNC(=O)Oc1cc(C)c(N(C)C)c(C)c1 | 0.978
28 | CN(C)C(=S)SSC(=S)N(C)C | 0.973
29 | CCOP(=S)(OCC)SCn1nnc2ccccc2c1=O | 1.03
30 | [CH3][Hg][Cl] | 1.06
31 | CCCCc1c(C)nc(NCC)nc1OS(=O)(=O)N(C)C | 1.01
32 | CC1(C)[C@H](/C=C(\Cl)C(F)(F)F)[C@@H]1C(=O)O[C@@H](C#N)c1cccc(Oc2ccccc2)c1 | 0.992
33 | CCCN(CCOc1c(Cl)cc(Cl)cc1Cl)C(=O)n1ccnc1 | 1.01
34 | CCOP(=S)(OCC)Oc1cc(Cl)c(Br)cc1Cl | 0.992
35 | C/C(=N\NC(=O)Nc1cc(F)cc(F)c1)c1ncccc1C(=O)[O-].[Na+] | 0.995
36 | C1=Cc2cccc3cccc1c23 | 1.01
37 | CCc1ccc(C(=O)NN(C(=O)c2cc(C)cc(C)c2)C(C)(C)C)cc1 | 0.999
38 | C#CCOc1ccc(CCNC(=O)C(OCC#C)c2ccc(Cl)cc2)cc1OC (centres undefined) | 0.996
39 | COC(=O)c1ccccc1S(=O)(=O)NC(=O)Nc1nc(C)nc(OC)n1 | 0.958
